In PubChem BioAssay (NCATS):
Records with an inconclusive call do not appear. A number with no mark means an inactive call. Active and inactive are the calls of the source. Calls follow the shape of the dose curve; as a rule, active = well fitted cell-killing curve with a large enough effect; inconclusive = small, poorly fitted or top-dose-only effect, or effect the other way; inactive = no such curve, though single readings can be large or run the other way. Positions of bridges follow the written chain, without caps; N, C: chain ends. Non-standard residues stand in square brackets, D forms with d. Residues, ends and D or L forms follow the SMILES beside them. ξ: configuration not given here. *: point of attachment. Octanoyl(6-Me) = CCC(C)CCCCC(=O)*; ξThr(3R) = C[C@@H](O)C(N)C(=O)O; dDab = NCC[C@@H](N)C(=O)O; Dab = NCC[C@H](N)C(=O)O

Assay: Quantitative High-Throughput drug screen in 47 multiple myeloma cell lines against the NCATS MIPE library collection: FR4_PLB cell viability assay (AID 1918924; also: nearly all actives have a fitted effect of over 35% in size;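 as to viability (% of DMSO control): 100% = DMSO-treated cells and 0% = wells with media only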)
Details: FR4_PLB myeloma cells viability, CellTiter-Glo ATP, 48 h; series mostly up to 45.8 µM; viability (% of DMSO control): at the top concentration
Summary of the method: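 Viability readout: CellTiter-Glo luminescence following 5 min room-temperature incubation with reagent. Prior exposure: 48 h, 37C, humidified 5% CO2, 500 cells per well.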
Potency is read from the fitted curve at half-maximal effect.

SMILES | Potency | viability (% of DMSO control)
O=c1c(O)c(-c2ccc(O)c(O)c2)oc2cc(O)ccc12 | 20.9 µM (active) | –
O=C(O)C[C@H](O)C[C@H](O)C=Cc1c(C2CC2)nc2ccccc2c1-c1ccc(F)cc1 | 10.5 µM (active) | –
COc1cccc2c1C(=O)c1c(O)c3c(c(O)c1C2=O)C[C@@](O)(C(C)=O)C[C@H]3O[C@H]1C[C@H](N)[C@H](O)[C@H](C)O1 | 0.132 µM (active) | –
CCCCCN=C(N)NN=Cc1c[nH]c2ccc(OC)cc12 | 2.35 µM (active) | –
Nc1nc(N)c2nc(-c3cccc(O)c3)c(-c3cccc(O)c3)nc2n1 | 10.5 µM (active) | –
O=S(=O)(O)CCSSCCS(=O)(=O)O | – | 121%
C[C@]12CCC(=O)C=C1[C@@H]1CC1[C@H]1[C@H]3[C@@H]4C[C@H]4[C@@]4(CCC(=O)O4)[C@@]3(C)CC[C@H]12 (stereo not given in full) | – | 101%
CO[C@@H]1[C@@H](O)[C@H](O)[C@@H](n2c3c(Cl)cccc3c3c4c(c5c6cccc(Cl)c6[nH]c5c32)C(=O)NC4=O)O[C@@H]1CO | 3.32 µM (active) | –
O=C1NC(=O)[C@@H](c2cn3c4c(cccc24)CCC3)[C@H]1c1c[nH]c2ccccc12 | 0.0743 µM (active) | –
O=C(Nc1nnc(-c2ccco2)o1)c1cc(-c2ccccc2)nc2ccccc12 | 23.5 µM (active) | –
COc1ccc(S(=O)(=O)Nc2cccnc2Nc2ccc(O)cc2)cc1 | 0.0264 µM (active) | –
COc1cc(C(C)C)c(Oc2cnc(NC(CO)CO)nc2N)cc1I | 5.26 µM (active) | –
O=C(C[C@@H]1CC=CCCC(=O)O[C@H](c2ccccc2)CNC1=O)NCc1ccc(Cl)cc1 | 16.6 µM (active) | –
CCC[C@H]1C[C@H](C(=O)N[C@@H]([C@@H]2O[C@@H](SC)[C@@H](O)[C@@H](O)[C@@H]2O)[C@H](C)Cl)N(C)C1 | – | 115%
CCCCCCCCCCCCc1ccc(S(=O)(=O)Nc2nncs2)cc1 | – | 104%
CC(=CC(=O)Nc1ccccc1C(=O)O)c1ccc2ccccc2c1 | – | 115%
C[C@](Cc1c[nH]c2ccccc12)(NC(=O)OC1C2CC3CC(C2)CC1C3)C(=O)NC[C@H](NC(=O)CCC(=O)O)c1ccccc1 (stereo not given in full) | – | 124%
C[C@H](O)[C@@H]1C(=O)N2C(C(=O)O)=C(S[C@@H]3CN[C@H](CNS(N)(=O)=O)C3)[C@@H](C)[C@@H]12 | – | 117%
C[C@H]1COc2c(N3CCN(C)CC3)c(F)cc3c(=O)c(C(=O)O)cn1c23 | – | 133%
C=C1C(=CC=C2CCC[C@]3(C)[C@@H]([C@H](C)CCCC(C)(C)O)CC[C@@H]23)C[C@@H](O)C[C@@H]1O | 14.8 µM (active) | –
O=C(O)C=Cc1ccc(Cn2ccnc2)cc1 | – | 120%
CC(=O)O[C@H]1C[C@@H]2CC[C@H]3[C@H]4C[C@H]([N+]5(C)CCCCC5)[C@@H](OC(C)=O)[C@@]4(C)CC[C@@H]3[C@@]2(C)C[C@H]1N1CCCCC1 | – | 114%
C[C@]12CC[C@@H]3c4ccc(O)cc4CC[C@H]3[C@H]1CC[C@H]2O | 16.6 µM (active) | –
CC(C)n1cnc2c(NCCc3ccc(O)cc3)nc(-c3csc4ccccc34)nc21 | 20.9 µM (active) | –
CCC(C)CCCCC(=O)N[C@@H](CCN)C(=O)NC(C(=O)N[C@H](CCN)C(=O)N[C@@H]1CCNC(=O)C([C@@H](C)O)NC(=O)[C@@H](CCN)NC(=O)[C@@H](CCN)NC(=O)[C@@H](CC(C)C)NC(=O)[C@H](Cc2ccccc2)NC(=O)[C@H](CCN)NC1=O)[C@@H](C)O (stereo partly drawn) ({Octanoyl(6-Me)}-[Dab][ξThr(3R)][dDab][dDab][Dab]F[dL][dDab][dDab][ξThr(3R)]; lactam 4-C) | – | 109%
COc1ccc2c(c1OC)C(=O)OC2[C@H]1c2c(cc3c(c2OC)OCO3)CCN1C (stereo not given in full) | 0.0526 µM (active) | –
CC[C@]12C=CCN3CC[C@@]4(c5cc([C@@]6(C(=O)OC)C[C@H]7C[C@@H](C(C)(F)F)CN(Cc8c6[nH]c6ccccc86)C7)c(OC)cc5N(C)[C@H]4[C@@](O)(C(=O)OC)[C@H]1OC(C)=O)[C@@H]32 | 0.0017 µM (active) | –
NC1=N[C@H]2[C@H](CS[C@H]2CCCCC(=O)O)N1 | – | 132% [at 23.2 µM]
CC(=O)O[C@]1(C(C)=O)CC[C@H]2[C@@H]3C=C(C)C4=CC(=O)CC[C@]4(C)[C@@H]3CC[C@@]21C | – | 106%
COc1cc2c(cc1O)CCC1C2CC[C@@]2(C)C1CC[C@@H]2O (stereo not given in full) | 0.743 µM (active) | –
